According to the supplement of paper PMC8728848:
Shown is part of a subset that was picked to be rich in the strongest signals.

Columns and labels:
Assay in all cases: glycan array binding signal (z-score within array); higher = stronger binding
Conditions in all cases: glycan notation: IUPAC condensed, linker removed
[1] = molecular target: GalNAc(a1-3)GalNAc(b1-3)Gal(a1-4)Gal(b1-4)GlcNAc
Summary of the method: (§1)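 Glycan array data came from 3228 arrays in the Consortium for Functional Glycomics database, and only arrays with an available protein sequence were kept. Glycan names were put into IUPAC-condensed notation, and columns mapping to the same glycan were averaged. The binding signal is a within-array Z-score, averaged across arrays of one protein sequence run at different concentrations or buffers and across linkers. A negative Z-score can be read as non-binding.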

GalNAc(b1-4)GlcNAc = molecular target: GalNAc(b1-4)GlcNAc
Summary of the method: as §1

[2] = molecular target: GalNAc(b1-4)GlcNAc(b1-2)Man(a1-3)[GalNAc(b1-4)GlcNAc(b1-2)Man(a1-6)]Man(b1-4)GlcNAc(b1-4)GlcNAc
Summary of the method: as §1

GalNAc(b1-4)GlcNAc6S = molecular target: GalNAc(b1-4)GlcNAc6S
Summary of the method: as §1

[3] = molecular target: GlcNAc(b1-2)[GlcNAc(b1-4)]Man(a1-3)[GlcNAc(b1-4)][GlcNAc(b1-2)Man(a1-6)]Man(b1-4)GlcNAc(b1-4)GlcNAc
Summary of the method: as §1

[4] = molecular target: GlcNAc(b1-3)Gal(b1-4)GlcNAc(b1-6)[GlcNAc(b1-3)Gal(b1-3)]GalNAc
Summary of the method: as §1

[5] = molecular target: GlcNAc(b1-3)[GlcNAc(b1-6)]Gal(b1-4)GlcNAc
Summary of the method: as §1

[6] = molecular target: Man(a1-2)Man(a1-6)[Man(a1-3)]Man(a1-6)[Man(a1-2)Man(a1-2)Man(a1-3)]Man(b1-4)GlcNAc(b1-4)GlcNAc
Summary of the method: as §1

Man(a1-3)[Man(a1-6)]Man = molecular target: Man(a1-3)[Man(a1-6)]Man
Summary of the method: as §1

[7] = molecular target: Man(a1-3)[Man(a1-6)]Man(a1-6)[Man(a1-2)Man(a1-3)]Man(b1-4)GlcNAc(b1-4)GlcNAc
Summary of the method: as §1

[8] = molecular target: Man(a1-3)[Man(a1-6)]Man(a1-6)[Man(a1-3)]Man(b1-4)GlcNAc(b1-4)GlcNAc
Summary of the method: as §1

[9] = molecular target: Neu5Ac(a2-3)Gal(b1-3)GalNAc
Summary of the method: as §1

[10] = molecular target: Neu5Ac(a2-3)Gal(b1-3)[Fuc(a1-4)]GlcNAc(b1-3)Gal(b1-4)[Fuc(a1-3)]GlcNAc
Summary of the method: as §1

[11] = molecular target: Neu5Ac(a2-3)Gal(b1-4)GlcNAc6S
Summary of the method: as §1

[12] = molecular target: Neu5Ac(a2-3)Gal(b1-4)[Fuc(a1-3)]GlcNAc(b1-3)Gal
Summary of the method: as §1

[13] = molecular target: Neu5Ac(a2-3)Gal(b1-4)[Fuc(a1-3)]GlcNAc(b1-3)GalNAc
Summary of the method: as §1

[14] = molecular target: Neu5Ac(a2-3)[GalNAc(b1-4)]Gal(b1-4)Glc
Summary of the method: as §1

[15] = molecular target: Neu5Ac(a2-6)Gal(b1-4)GlcNAc(b1-2)[Neu5Ac(a2-6)Gal(b1-4)GlcNAc(b1-6)]Man(a1-6)[Neu5Ac(a2-6)Gal(b1-4)GlcNAc(b1-2)Man(a1-3)][GlcNAc(b1-4)]Man(b1-4)GlcNAc(b1-4)GlcNAc
Summary of the method: as §1

[16] = molecular target: Neu5Ac(a2-6)Gal(b1-4)GlcNAc(b1-3)Gal(b1-4)GlcNAc(b1-3)Gal(b1-4)GlcNAc(b1-2)Man(a1-3)[Neu5Ac(a2-6)Gal(b1-4)GlcNAc(b1-3)Gal(b1-4)GlcNAc(b1-3)Gal(b1-4)GlcNAc(b1-2)Man(a1-6)]GalNAc
Summary of the method: as §1

[17] = molecular target: Neu5Ac(a2-8)Neu5Ac(a2-3)[GalNAc(b1-4)]Gal(b1-4)Glc
Summary of the method: as §1

B1: SP16665A-bot-344-23-344 (Bacteroides ovatus) (protein)
chain: SDNEFPDFDYQTVYFANQYGLRTIELGESEFVDNTLDNQHKMVIKAAWGGGYTNRNNVVINFKVDESLCDNLYFKDTDQPLVPMPASYYTLASDRIAIPKGQIMAGVEVQLTDDFFADEKSISENYVIPLLMTNVQGADSILQGKPVVENPVLTNAGDWSILPQNFVLYAVKYVNPWHGEYLRRGIDHATVAGTSKDIIRHEQFVENDEVVNISTKSMKDNLLTLKTKDESGKDISYTVRLSFAEDGSCTVHSGSQNVVVSGSGKFVSKGEKNSLGGKDRNAIYLDYTVNLTDNNIQLATKDTLVLRTRNVYGGKSLEVVRK
glycan array binding signal (z-score) [1]: -0.21
glycan array binding signal (z-score) (GalNAc(b1-4)GlcNAc): 1.18
glycan array binding signal (z-score) [2]: 1.54
glycan array binding signal (z-score) (GalNAc(b1-4)GlcNAc6S): -0.085
glycan array binding signal (z-score) [3]: 1.11
glycan array binding signal (z-score) [4]: -0.227
glycan array binding signal (z-score) [5]: -0.304
glycan array binding signal (z-score) [6]: -0.087
glycan array binding signal (z-score) (Man(a1-3)[Man(a1-6)]Man): -0.441
glycan array binding signal (z-score) [7]: 0.003
glycan array binding signal (z-score) [8]: -0.618
glycan array binding signal (z-score) [9]: 1.94
glycan array binding signal (z-score) [10]: 0.438
glycan array binding signal (z-score) [11]: -0.405
glycan array binding signal (z-score) [12]: -0.135
glycan array binding signal (z-score) [13]: 1.76
glycan array binding signal (z-score) [14]: -0.539
glycan array binding signal (z-score) [15]: -0.263
glycan array binding signal (z-score) [16]: -0.157
glycan array binding signal (z-score) [17]: -0.466
